Results filed as inconclusive are left out. Where a call stands in place of a potency, no number is given. The source made the active and inactive calls. Calls follow the shape of the dose curve; as a rule, active = well fitted inhibition curve with a large enough effect; inconclusive = small, poorly fitted or top-dose-only effect; inactive = flat fitted curve, though single readings scatter. Bridge positions count the residues as written; N and C are the ends. Square brackets hold non-standard residues; d marks the D form. Peptide text beside a SMILES is read from it. * marks the point of attachment. Ileψ(thiazoline)Cys = CC[C@H](C)[C@H](N)C1=N[C@H](C(=O)*)CS1; d(aIle) = CC[C@H](C)[C@@H](N)C(=O)O; dOrn = NCCC[C@@H](N)C(=O)O
Potency is read from the fitted curve at half-maximal effect.

One assay relates to P93_24. Kind of assay: qHTS profiling for inhibitors of Plasmodium falciparum proliferation (AID 504749). Also: nearly all actives have a fitted effect of over 60% in size. The note with it: P. falciparum in erythrocytes, SYBR Green DNA, 72 h; series mostly up to 12.8 µM. The method, boiled down:
(§1)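 Quantitative HTS: compounds pinned into medium, infected erythrocytes added (0.3% parasitemia, 2.5% hematocrit), 72 h culture at 37 C under 5% CO2. Saponin/Triton lysis with SYBR Green I, overnight RT, then fluorescence read.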
(In general: qHTS replaces the single test concentration by a dilution series.)
Regarding `C[C@H](CCC(=O)O)[C@H]1CC[C@@H]2[C@@H]3[C@@H](O)C[C@H]4C[C@@H](O)CC[C@@]4(C)[C@H]3CC[C@@]21C`, the Potency entry is “inactive”.

Turning to `CN(C/C=C\c1ccccc1)Cc1cccc2ccccc12`, the Potency result is “inactive”.

With `CCN(CCCCOC(=O)c1ccc(OC)c(OC)c1)[C@@H](C)Cc1ccc(OC)cc1`, the Potency entry is “inactive”. The same measure, in the same setting: the value for `C[C@H](C(=O)O)c1cccc(Oc2ccccc2)c1` was “inactive”. Consider `CC1(C)[C@@H](OC(=O)CCC(=O)O)CC[C@@]2(C)[C@H]1CC[C@@]1(C)[C@H]2C(=O)C=C2[C@H]3C[C@](C)(C(=O)O)CC[C@]3(C)CC[C@@]21C`, for which the Potency result was “inactive”. On the same count and under the same terms, the value for `CCOC(=O)O[C@@H](C)OC(=O)[C@@H]1N2C(=O)[C@@H](NC(=O)[C@@H](N)c3ccccc3)[C@H]2SC1(C)C` was “inactive”.

Take `Cc1ccsc1/C=C\C1=NCCCN1C`: the Potency entry was “inactive”. For `C#C[C@]1(O)CC[C@@H]2[C@H]3CCC4=CCCC[C@@H]4[C@@H]3CC[C@@]21C`, the Potency result was “inactive”.

Turning to `CC[C@H](C)[C@H](N)C1=N[C@H](C(=O)N[C@@H](CC(C)C)C(=O)N[C@@H](CCC(=O)O)C(=O)N[C@@H](C(=O)N[C@H]2CCCCNC(=O)[C@@H](CC(N)=O)NC(=O)[C@@H](CC(=O)O)NC(=O)[C@@H](Cc3cnc[nH]3)NC(=O)[C@@H](Cc3ccccc3)NC(=O)[C@@H]([C@@H](C)CC)NC(=O)[C@@H](CCCN)NC2=O)[C@@H](C)CC)CS1` ({Ileψ(thiazoline)Cys}-LE[d(aIle)]K[dOrn][d(aIle)][dF][dH][dD][dN]; lactam 4-C), the Potency entry was “inactive”. Still for that read-out and setting: the value for `CCN(CC)CCOC(=O)[C@@H](Cc1cccc2ccccc12)C[C@@H]1CCCO1` was “inactive”; that for `Clc1ccc([C@H](Cn2ccnc2)OCc2c(Cl)cccc2Cl)c(Cl)c1` was 0.794 µM (active); that for `C[C@@H](CNC1CCCCC1)OC(=O)c1ccccc1` was 3.16 µM (active). Same read-out and setting: the value for `CC[C@H](CO)NCCN[C@@H](CC)CO` was “inactive”.

Another assay concerns P94_40. The description is as above. To be noted: P. falciparum in erythrocytes, SYBR Green DNA, 72 h; series mostly up to 12.8 µM. The method, boiled down:
as §1
As to `C[C@H](CCC(=O)O)[C@H]1CC[C@@H]2[C@@H]3[C@@H](O)C[C@H]4C[C@@H](O)CC[C@@]4(C)[C@H]3CC[C@@]21C`, the Potency result was “inactive”.

For the compound `CN(C/C=C\c1ccccc1)Cc1cccc2ccccc12`, the Potency result was “inactive”. Turning to `C[C@H](C(=O)O)c1cccc(Oc2ccccc2)c1`, the Potency entry is “inactive”.

In the case of `CC1(C)[C@@H](OC(=O)CCC(=O)O)CC[C@@]2(C)[C@H]1CC[C@@]1(C)[C@H]2C(=O)C=C2[C@H]3C[C@](C)(C(=O)O)CC[C@]3(C)CC[C@@]21C`, the Potency entry was “inactive”. `CCOC(=O)O[C@@H](C)OC(=O)[C@@H]1N2C(=O)[C@@H](NC(=O)[C@@H](N)c3ccccc3)[C@H]2SC1(C)C`: the Potency result is “inactive”. In the case of `Cc1ccsc1/C=C\C1=NCCCN1C`, the Potency result was “inactive”. Turning to `C#C[C@]1(O)CC[C@@H]2[C@H]3CCC4=CCCC[C@@H]4[C@@H]3CC[C@@]21C`, the Potency entry was “inactive”. For the compound `CC[C@H](C)[C@H](N)C1=N[C@H](C(=O)N[C@@H](CC(C)C)C(=O)N[C@@H](CCC(=O)O)C(=O)N[C@@H](C(=O)N[C@H]2CCCCNC(=O)[C@@H](CC(N)=O)NC(=O)[C@@H](CC(=O)O)NC(=O)[C@@H](Cc3cnc[nH]3)NC(=O)[C@@H](Cc3ccccc3)NC(=O)[C@@H]([C@@H](C)CC)NC(=O)[C@@H](CCCN)NC2=O)[C@@H](C)CC)CS1` ({Ileψ(thiazoline)Cys}-LE[d(aIle)]K[dOrn][d(aIle)][dF][dH][dD][dN]; lactam 4-C), the Potency entry was “inactive”. As for `O=C(O)COCCN1CCN([C@@H](c2ccccc2)c2ccc(Cl)cc2)CC1`, the Potency result is “inactive”. Consider `CCN(CC)CCOC(=O)[C@@H](Cc1cccc2ccccc12)C[C@@H]1CCCO1`, for which the Potency result was “inactive”. With `Clc1ccc([C@H](Cn2ccnc2)OCc2c(Cl)cccc2Cl)c(Cl)c1`, the Potency is 3.16 µM (active). With `C[C@@H](CNC1CCCCC1)OC(=O)c1ccccc1`, the Potency was 3.55 µM (active). On to `CC[C@H](CO)NCCN[C@@H](CC)CO`, for which the Potency entry is “inactive”.
